Consider 42 compounds from PubChem BioAssay AID652154 (Broad Institute, 2013).

Molecules are shown by their SMILES. Several values for one entry are separate records, joined by “and”; a condition that tells them apart may be missing. Equal entries are not always repeated. The campaign covered roughly 360,000 compounds. About 4,200 (1.2%) were called active.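 Rule for the calls: active = mean replicate inhibition at least 60% with every replicate also reaching 60%; inconclusive = only one of the two criteria is met; inactive = mean below 60% and not all replicates reaching 60%.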 For the sample, actives were picked, then their nearest neighbours and some compounds at random. Where a structure was tested more than once in an assay, its records may differ in their call.

One may read the inhibition as the drop in the measured response relative to a control, in per cent.

This assay in a line: PAX8 transcriptional activity inhibition in RMG-I – RMG-I cells, luciferase, single concentration, primary screen (AID 652154).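 Note: luciferase light reporting Pax8 driven TPO promoter activity; plate controls were median of neutral control wells for no effect and mitoxantrone controls for full effect.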 Conditions: RMG-I TPO-luciferase reporter, SteadyGlo, 24 h; at 12.6 µM; stronger effect = higher value. For orientation: Reporter assays use an easily measured gene product as a stand-in for the process of interest.
As for `C[C@H]1CN([C@@H](C)CO)C(=O)c2cccc(NS(=O)(=O)c3cn(C)cn3)c2O[C@@H]1CN(C)C(=O)Nc1ccc(F)cc1`, the inhibition is -9.83% (inactive). Take `COc1ccccc1NC(=O)N[C@H]1C=C[C@@H](CC(=O)N[C@@H](C)c2ccccc2)O[C@@H]1CO`: the inhibition is 4.41% (inactive). In the case of `C[C@H](CO)N1C[C@H](C)[C@@H](CN(C)Cc2ccc3c(c2)OCO3)OCCCC[C@H](C)Oc2ccc(NC(=O)Nc3ccc(C(F)(F)F)cc3)cc2C1=O` it was 36.6% (inactive); in that of `COc1ccccc1-c1ccc2c(c1)O[C@H](CN(C)C(=O)c1cccnc1)[C@H](C)CN([C@@H](C)CO)S2(=O)=O`, -1.96% (inactive). Under `O=C(Nc1ccccc1)N[C@@H]1CC[C@H](CCNS(=O)(=O)c2ccccc2F)O[C@@H]1CO` stands -8.59% (inactive); under `C[C@@H]1CN([C@H](C)CO)C(=O)c2cc(C3=CCCCC3)cnc2O[C@@H]1CN(C)C(=O)c1ccc2c(c1)OCO2`, -9.44% (inactive); under `O=C(Nc1ccccc1Cl)/C(Cl)=C(\Cl)S(=O)c1ccccc1` (configuration not stated), 111% (active). As for `C[C@@H]1CCCCO[C@@H](CN(C)Cc2ccc(Cl)c(Cl)c2)[C@H](C)CN([C@@H](C)CO)C(=O)c2cc(NS(C)(=O)=O)ccc2O1`, the inhibition is 6.58% (inactive). In the case of `Cc1ccc(OCC(=O)Nc2ccc(N3CCN(C(=O)c4ccco4)CC3)cc2)c(C)c1`, the inhibition is 7.91% (inactive). With `Cc1ccc(S(=O)(=O)Nc2ccc3c(c2)C(=O)N([C@H](C)CO)C[C@@H](C)[C@H](CN(C)Cc2ccccc2)OCCCC[C@H](C)O3)cc1`, the inhibition is 45.2% (inactive). With `Cn1cnc(S(=O)(=O)N2C[C@@H]3N[C@H](C2)C3c2ccc(-c3ccccc3F)cc2)c1` (some centres not stated), the inhibition was 77.5% (active) and 26.1% (inactive). Under `CN(C)C(=O)[C@@H]1[C@@H](CO)[C@@H]2Cn3c(cccc3=O)[C@@H]2N1C(=O)C1CCC1` stands -6.21% (inactive). Under `Cn1cnc(S(=O)(=O)N2C[C@@H]3N[C@H](C2)C3c2ccc(/C=C/c3ccccc3)cc2)c1` (some centres not stated) stands -2.85% (inactive) and -1.61% (inactive); under `O=c1ccn([C@@H]2O[C@H](CNS(=O)(=O)c3cc4ccccc4s3)[C@@H](O)[C@H]2O)c(=O)[nH]1`, 78.9% (active). Under `Cc1ccc(S(=O)(=O)Nc2ccc3c(c2)C(=O)N([C@H](C)CO)C[C@@H](C)[C@H](CN(C)S(=O)(=O)c2ccc(C)cc2)OCCCC[C@@H](C)O3)cc1` stands 71.3% (active); under `O=C(NCc1ccccc1Cl)[C@H]1[C@H](CO)[C@H]2Cn3c(cccc3=O)[C@H]2N1C(=O)C1CCC1`, -12.8% (inactive). `O=C(C[C@H]1C=C[C@H](NC(=O)Nc2ccccc2F)[C@@H](CO)O1)NCc1ccc(Cl)cc1`: the inhibition is -8.13% (inactive). As to `N#C[C@@H]1[C@@H](c2ccc(C3=CCCC3)cc2)[C@@H](CO)N1C(=O)C1CCCC1`, the inhibition is 3.84% (inactive). In the case of `CCCNC(=O)Nc1ccc2c(c1)C(=O)N(C)C[C@@H](OC)[C@H](C)CN(CCC)[C@@H](C)CO2` it was -1.74% (inactive); in that of `O=C(C1CCC1)N1CCCCN2[C@H](C1)[C@@H](c1ccc(C#CC3CCCC3)cc1)[C@@H]2CO`, 36.8% (inactive). Under `CC[C@]1(O)CC2CN(CCc3c([nH]c4ccccc34)[C@@](C(=O)OC)(c3cc4c(cc3OC)N(C=O)[C@H]3[C@@](O)(C(=O)OC)[C@H](OC(C)=O)[C@]5(CC)C=CCN6CC[C@]43[C@@H]65)C2)C1` (some centres not stated) stands 82% (active); under `C[C@@H]1CN([C@@H](C)CO)C(=O)Cc2cc(NC(=O)CCN3CCOCC3)ccc2O[C@@H]1CN(C)CC1CC1`, -46.4% (inactive). For the compound `O=C(C1CC1)N1CCCCN2[C@H](C1)[C@@H](c1ccc(-c3cccc(F)c3)cc1)[C@@H]2CO`, the inhibition was 4.79% (inactive). With `COc1ccc(NC(=O)O[C@H]2[C@H](OC(=O)Nc3ccc4c(c3)OCO4)[C@@H](OC(=O)Nc3ccc4c(c3)OCO4)[C@@H](OC)O[C@@H]2CO)cc1`, the inhibition is 14.1% (inactive). In the case of `O=C(CCc1ccc(O)cc1)NN=Cc1cc(Br)ccc1O` it was 5.02% (inactive); in that of `C[C@@H]1CCCCO[C@@H](CN(C)C(=O)NC2CCCCC2)[C@H](C)CN([C@@H](C)CO)C(=O)c2cc(NC(=O)Nc3ccc(F)cc3)ccc2O1`, 17.7% (inactive). In the case of `Cc1cc(C(=O)N/N=C\C(Br)=C\c2ccccc2)c(C)o1` it was 63% (active); in that of `Cc1ccc(S(=O)(=O)Nc2cccc3c2O[C@@H](CN(C)S(=O)(=O)c2c(C)noc2C)[C@@H](C)CN([C@H](C)CO)C3=O)cc1`, -20.1% (inactive). As to `COc1ccc(S(=O)(=O)Nc2ccc3c(c2)C(=O)N([C@@H](C)CO)C[C@@H](C)[C@H](CN(C)Cc2ccc(C(F)(F)F)cc2)OCCCC[C@@H](C)O3)cc1`, the inhibition was 27.5% (inactive). In the case of `C[C@H](CO)N1C[C@H](C)[C@H](CN(C)Cc2ccncc2)Oc2ccc(NS(=O)(=O)c3ccc(F)cc3)cc2CC1=O` it was 6.06% (inactive); in that of `CO[C@@H]1CN(C)C(=O)c2cc(NC(=O)c3cnccn3)ccc2OC[C@@H](C)N(CC2CC2)C[C@H]1C`, 6.97% (inactive); in that of `C[C@H](CO)N1C[C@H](C)[C@H](CN(C)CC2CC2)Oc2ccc(NC(=O)c3ccncc3)cc2C1=O`, -14.7% (inactive). In the case of `CC(C)NC(=O)Nc1ccc2c(c1)C(=O)N([C@@H](C)CO)C[C@H](C)[C@H](CN(C)C(=O)c1ccccc1)OCCCC[C@@H](C)O2` it was 3.59% (inactive). In the case of `C[C@@H]1CN([C@@H](C)CO)S(=O)(=O)c2ccc(C#Cc3ccccc3)cc2O[C@@H]1CN(C)C(=O)Nc1ccccc1` it was 3.61% (inactive); in that of `COc1ccc(OC)c(C2C3=C(N=c4s/c(=C\c5cccc(O)c5)c(=O)n42)c2ccccc2CC3)c1` (configuration not stated), 64.2% (active); in that of `C[C@@H]1CN([C@H](C)CO)C(=O)c2cccc(NC(=O)c3nc4ccccc4s3)c2O[C@H]1CN(C)Cc1ccccc1`, -1.34% (inactive).

With `C[C@@H]1CN([C@H](C)CO)C(=O)c2cc(NS(=O)(=O)c3cn(C)cn3)ccc2O[C@H]1CN(C)S(=O)(=O)c1ccc(Cl)cc1`, the inhibition is 1.32% (inactive).

For the compound `COCC#Cc1ccc([C@@H]2[C@@H](CO)N3C(=O)CN(C(=O)C4CCOCC4)C[C@@H]23)cc1`, the inhibition was -23.4% (inactive). In the case of `COc1ccc(S(=O)(=O)N2CCCCN3[C@H](CO)[C@@H](c4ccc(C#CC(C)C)cc4)[C@H]3C2)cc1`, the inhibition was 76.3% (active). Turning to `CC(C)C#Cc1ccc2c(c1)O[C@@H](CN(C)C(=O)NC(C)C)[C@H](C)CN([C@H](C)CO)S2(=O)=O`, the inhibition was -13.2% (inactive). On to `O=S(=O)(c1ccc(F)cc1)N1CCCCN2[C@H](C1)[C@H](c1ccc(C3=CCCCC3)cc1)[C@@H]2CO`, for which the inhibition was 16.3% (inactive). As for `O=C(C[C@@H]1CC[C@@H](NC(=O)CC2CC2)[C@H](CO)O1)NCc1ccc(-c2ccccc2)cc1`, the inhibition was 2.89% (inactive).
